Results filed as inconclusive are left out. The source made the active and inactive calls. Calls follow the shape of the dose curve; as a rule, active = well fitted cell-killing curve with a large enough effect; inconclusive = small, poorly fitted or top-dose-only effect, or effect the other way; inactive = no such curve, though single readings can be large or run the other way.
Potency is read from the fitted curve at half-maximal effect.

The subject of this assay is Es-2. As to the kind of experiment: Confirmatory qHTS for gynecologic anti-cancer compounds from libraries of approved drugs and bioactive compounds. Also: nearly all actives have a fitted effect of over 55% in size. To be noted: gynecologic cancer cell panel viability, ATPlite luminescence, 48 h; series mostly up to 57.6 µM. In short, it runs like this: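 ATP-based luminescent viability (ATPlite) after 48 h drug treatment at 37 °C, 5% CO2, across 57.5 uM–0.977 nM in 1:3 steps. Cells seeded at 1,000 per well 16 h beforehand; IC50 values computed, HEK 293T as selectivity control.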
A general note: In qHTS, concentration-response curves come from the screen itself.
Regarding `CCCc1nn(C)c2c(=O)[nH]c(-c3cc(S(=O)(=O)N4CCN(C)CC4)ccc3OCC)nc12`, the Potency entry is “inactive”. The entry for `CCS(=O)(=O)N1CCN(c2ccc(Nc3ncc(C(N)=O)c(NC4CC4)n3)cc2)CC1` is “inactive”; for `Nc1ccccc1NC(=O)c1ccc(CNC(=O)OCc2cccnc2)cc1` it is 7.69 µM (active); for `CCC1=CC2CN(C1)Cc1c([nH]c3ccccc13)[C@@](C(=O)OC)(c1cc3c(cc1OC)N(C)[C@H]1[C@@](O)(C(=O)OC)[C@H](OC(C)=O)[C@]4(CC)C=CCN5CC[C@]31[C@@H]54)C2` (stereo partly specified) it is 0.376 µM (active). The figure for `COc1cccc2c1C(=O)c1c(O)c3c(c(O)c1C2=O)C[C@@](O)(C(=O)CO)C[C@@H]3O[C@H]1C[C@H](N)[C@H](O)[C@H](C)O1` is 1.72 µM (active); for `CC[C@@]1(O)C(=O)OCc2c1cc1n(c2=O)Cc2cc3cc(O)ccc3nc2-1` it is 0.0544 µM (active). The figure for `CCS(=O)(=O)c1cccc(-c2cc(C(=O)NC3CCN(C)CC3)c(C)c3[nH]c4ncc(C)cc4c23)c1` is 5.99 µM (active); for `COc1cc2c(NC3CCN(C(C)C)CC3)nc(C3CCCCC3)nc2cc1OCCCN1CCCC1` it is 12.2 µM (active). In the case of `Cn1cnc2c(F)c(Nc3ccc(Br)cc3Cl)c(C(=O)NOCCO)cc21`, the Potency was 6.85 µM (active). The figure for `COCCOc1nc(-c2ccc(Cl)c(Cl)c2)n(-c2ccc(NC(=O)CCl)cc2)n1` is 5.44 µM (active); for `CC(C)C[C@H](NC(=O)[C@H](CCc1ccccc1)NC(=O)CN1CCOCC1)C(=O)N[C@@H](Cc1ccccc1)C(=O)N[C@@H](CC(C)C)C(=O)[C@@]1(C)CO1` it is 3.06 µM (active).

For the origin of these results see PubChem BioAssay AID1345085 (National Center for Advancing Translational Sciences (NCATS), 2018).
